SMILES strings stand for the structures. About 1,700 (0.52%) of roughly 330,000 compounds were called active. For the sample, actives were picked, then their nearest neighbours and some compounds at random. Values without a mark were called inactive.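 The calls were made as follows: active = GFP response versus DMSO above a set limit, roughly screen mean plus 3 SD (cut at about 180% in these data); inconclusive = fewer than 70 cells counted for a yeast strain; inactive = the rest.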

The text below walks through data of PubChem BioAssay AID2016 (NMMLSC, 2009).

A short description of this assay: modulators of MEP2-GFP levels in yeast, primary screen, S. cerevisiae, multiplex flow cytometry, MLPCN library (AID 2016).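 Also: median GFP fluorescence of the barcode-gated MEP2-GFP cells per well.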 As to conditions: S. cerevisiae MEP2-GFP strain, 3 h, at 10 µM, hits give high values, 100% = DMSO control level.
In the case of `CCCC(=O)N(CCc1ccccc1)Cc1nc2ccccc2c(=O)[nH]1`, the GFP response vs DMSO was 85.6%.

Consider `CC(Oc1cc2oc(=O)c3c(c2cc1Cl)CCCC3)C(=O)NCc1ccncc1` (centres undefined), for which the GFP response vs DMSO is 185% [may fluoresce violet] (active).

Take `COCCNc1nc2nonc2nc1N1CCCC1c1nccs1` (centres undefined): the GFP response vs DMSO was 90.4%.

Regarding `CN(C)C(=O)c1cccn(Cc2cccc(C(F)(F)F)c2)c1=O`, the GFP response vs DMSO is 97.2%.

Consider `COCCN1C2=C(COC(C)(C)C2)C(=S)NC1c1ccccc1` (centres undefined), for which the GFP response vs DMSO was 234% (active).

In the case of `O=S(=O)(Nc1ncccn1)c1ccc(NS(=O)(=O)c2cccc(Cl)c2Cl)cc1`, the GFP response vs DMSO was 103%.

`COc1ccc2[nH]c(=O)c(C3c4cc(OC)c(OC)cc4CCN3C(=O)c3ccco3)cc2c1` (centres undefined): the GFP response vs DMSO was 105%.

`C/C(=N\NC(=O)c1cccnc1)c1ccc(-n2ccnc2)cc1`: the GFP response vs DMSO is 89.5%.

For `Cc1ccc(-n2cc3ccc([N+](=O)[O-])cc3n2)cc1`, the GFP response vs DMSO was 98.2%.

With `Clc1ccc(CN2CCCCCC2)cc1Cl`, the GFP response vs DMSO was 111%.

In the case of `CCC(C)(C)NC(=O)C(c1cccn1C)N(Cc1ccc(C)cc1)C(=O)Cn1nnc2ccccc21` (centres undefined), the GFP response vs DMSO was 200% [may fluoresce violet] (active).

Turning to `O=C(CN1C(=O)c2cccnc2Oc2ccc(Cl)cc21)Nc1ccc(F)cc1`, the GFP response vs DMSO was 105%.

Regarding `CSc1nc2nc3c(c(=O)n2[nH]1)CCC3`, the GFP response vs DMSO is 95.3%.

In the case of `COc1cc(C)c(Cl)cc1S(=O)(=O)n1ccnc1`, the GFP response vs DMSO was 92%.

On to `O=C(CS(=O)(=O)c1cn(Cc2cccc(F)c2)c2ccccc12)N1CCCCC1`, for which the GFP response vs DMSO is 236% [may fluoresce violet] (active).

For `Cc1ccc(C2(c3ccc(C)cc3)NC(=O)N(Cc3c(C)noc3C)C2=O)cc1`, the GFP response vs DMSO is 91.9%.

As for `COc1ccccc1CN1CCN(Cc2cc(OC)c(OC)cc2OC)CC1`, the GFP response vs DMSO is 114%.

With `COc1ccc(S(=O)(=O)NC(C)C(=O)NCc2ccncc2)cc1Cl` (centres undefined), the GFP response vs DMSO is 102%.

In the case of `COC(=O)CCSc1cc([N+](=O)[O-])cc2c1c(C1OCCS1)nn2-c1ccccc1` (centres undefined), the GFP response vs DMSO was 107%.

With `O=C(CCc1ccc(S(=O)(=O)N2CCOCC2)cc1)NN=C1CCCCCCC1`, the GFP response vs DMSO is 104%.

As to `COc1ccc(C)cc1NC(=O)CN(C)S(=O)(=O)c1ccc2c(c1)n(C)c(=O)c(=O)n2C`, the GFP response vs DMSO is 110%.

In the case of `Cc1cccc(-c2nc(CS(=O)CC(=O)NC(C)CCc3ccccc3)c(C)o2)c1` (centres undefined), the GFP response vs DMSO is 98.7%.

With `COc1cc(CN2CCCC(C(=O)c3ccc(SC)cc3)C2)cc(Cl)c1O` (centres undefined), the GFP response vs DMSO is 596% [may fluoresce violet] (active).

On to `CC(=O)Nc1ccc(NC(=O)CC2CCCC2)cc1`, for which the GFP response vs DMSO is 779% [may fluoresce violet] (active).

Regarding `COc1ccc(CNC(=O)CN(C(=O)c2csnn2)c2cnc3ccccc3c2)cc1`, the GFP response vs DMSO is 102%.

Consider `CCN(Cc1cc2cc(C)ccc2[nH]c1=O)S(=O)(=O)c1ccccc1`, for which the GFP response vs DMSO was 97.6%.

`COc1ccc(CN2CCCC(N3CCc4ccccc4C3)C2)c(O)c1` (centres undefined): the GFP response vs DMSO was 104%.

Consider `COc1ccc(O[C@H]2C=C[C@@H](c3ccccc3)O[C@@H]2CO/N=C/C[C@@H]2C=C[C@H](OC(C)=O)[C@@H](COC(C)=O)O2)cc1`, for which the GFP response vs DMSO was 90%.

Regarding `Nc1c(C(=O)c2cccs2)sc2nsc(SCCN3CCCCC3)c12`, the GFP response vs DMSO was 221% (active).

For `O=C(Cc1cccs1)N(CC1CCCO1)C1(C(=O)NC2CCCCC2)CCCCC1` (centres undefined), the GFP response vs DMSO is 88.4%.

Consider `CC(NC(=O)c1cccc2ccccc12)c1ccc2c(c1)CCCC2` (centres undefined), for which the GFP response vs DMSO was 148%.

On to `NC1=NC(c2ccc([N+](=O)[O-])cc2)N(c2ccc(F)cc2)C(N)=N1` (centres undefined), for which the GFP response vs DMSO was 107%.

Take `O=C(CN1CCCCCC1)Nc1c(Cl)cc(Cl)cc1Cl`: the GFP response vs DMSO was 98.7%.

Turning to `CCn1c(=S)[nH]c2sc3c(c2c1=O)CCCCC3`, the GFP response vs DMSO was 106%.

Regarding `Cc1ccc(C(=O)Nc2c(C#N)c(C)c(C)n2Cc2ccccc2)cc1`, the GFP response vs DMSO was 364% [may fluoresce violet] (active).

Consider `COc1ccc(-c2c(C(C)=O)c(C)nc3sc4c(=O)n(-c5ccc(C)cc5)nnc4c23)cc1`, for which the GFP response vs DMSO is 105%.

Turning to `O=C(NC1Cc2ccccc2C1)c1cc(COc2cccc(C(F)(F)F)c2)on1`, the GFP response vs DMSO was 104%.

As to `O=C(COc1ccc(Cl)cc1)Nc1ccccc1CO`, the GFP response vs DMSO was 98.3%.

Consider `COc1ccc2sc(-c3ccc(N(C)C)cc3)c(C#CCO)c2c1`, for which the GFP response vs DMSO is 180% [may fluoresce violet] (active).

Consider `Cn1c(CCC(=O)OCC(=O)NCc2ccccc2Cl)nc(=O)c2ccccc21`, for which the GFP response vs DMSO was 99.4%.

`O=C(N/N=C/c1ccc(Cl)c(Cl)c1)c1ccc2nc[nH]c2c1`: the GFP response vs DMSO was 97.5%.

As to `COCCNC(=O)C(c1ccc(C)cc1)N(C(=O)CCC(=O)Nc1ccccn1)c1cccc(C)c1` (centres undefined), the GFP response vs DMSO was 107%.

Regarding `O=C(O)c1ccc(S(=O)(=O)N2CCOCC2)o1`, the GFP response vs DMSO is 264% [may fluoresce violet] (active).

Consider `Cc1cc(C)c2c(-c3ccc(F)cc3)c(C#N)c(=O)n(C)c2n1`, for which the GFP response vs DMSO was 95.2%.

For `O=S(=O)(Nc1ccccc1)c1ccc(NS(=O)(=O)c2cccs2)cc1`, the GFP response vs DMSO is 94.2%.

As for `O=C(Nc1ccccc1Cl)N1CCN(c2ccc3nncn3n2)CC1`, the GFP response vs DMSO was 97.1%.

In the case of `CCOc1cc(N2CCOCC2)c(OCC)cc1NC(=O)COc1cccc(Cl)c1`, the GFP response vs DMSO was 107%.

With `Brc1ccccc1C1Nc2cccc3cccc(c23)N1`, the GFP response vs DMSO is 104%.

For the compound `CCN(CC(=O)NCc1cccs1)C(=O)c1ccc(OC)c(S(=O)(=O)N2CCOCC2)c1`, the GFP response vs DMSO is 96%.
